Bioassay records deposited in PubChem BioAssay by National Center for Advancing Translational Sciences (NCATS).
CHX counter – Cycloheximide Counterscreen for Small Molecule Inhibitors of Shiga Toxin; cell reporter, cycloheximide protein synthesis inhibition counterscreen; 300,000 compounds, 12% hits; max response, %; in the data active = max response mostly above about 13%, no sharp cut-off; inactive = mostly below about 14%; also: read at 38.3 µM for the half of the compounds with a filed dose; 0% is about no effect
FMDV antiviral – High Throughput Screening for Foot and Mouth Disease Virus Antivirals. FMDV antiviral cell-based qHTS. 410,000 compounds, 1.2% hits. Potency, µM (doses to about 57.9 µM), without a hit: at the top dose activity change, negative = inhibition, actives largely listed as inhibitors; calls by dose curve; tested in HEK293T cells; also: read-out not given here; potency is read from the fitted curve at half-maximal effect; % is scaled to controls: 0 for no effect and ±100 for the full control effect; nearly all actives have a fitted effect of over 45% in size
Shiga toxin inh – A qHTS for Small Molecule Inhibitors of Shiga Toxin; Vero cells, Shiga toxin protein synthesis inhibition reporter; inhibition, % at 38.7 µM; 290,000 compounds, 9.2% hits; AID 2315, 2010; in the data active = inhibition mostly above about 28%, no sharp cut-off; inactive = mostly below about 43%; also: 0% is about no effect
Sm TGR inh – qHTS Assay for the Inhibitors of Schistosoma Mansoni Peroxiredoxins; 360,000 compounds, 3% hits; purified TGR, DTNB reduction, TNB absorbance 405 nm; Schistosoma mansoni thioredoxin glutathione reductase (TGR), Q962Y6; Potency, µM (titrated, usually from 114 µM), for the others: at the highest dose activity change, negative = inhibition, actives largely listed as inhibitors; active = well fitted inhibition curve with a large enough effect; inconclusive = small, poorly fitted or top-dose-only effect; inactive = no such curve, though single readings can be large or run the other way; also: potency is read from the fitted curve at half-maximal effect; % is scaled to controls: 0 for no effect and ±100 for the full control effect; nearly all actives have a fitted effect of over 60% in size
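Kinetic colorimetric format: TGR-catalysed, NADPH-driven DTNB reduction monitored via TNB absorbance. Enzyme dispensed at 20 nM; compound exposure 15 min at room temperature before reaction start.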
Numbers without * were called inactive; ? = inconclusive; · = no result shown; [ ] = another dose, or the depositor's remark. Shown are actives, neighbours in structure and some others; about 12% of the full set was active somewhere.

SMILES | CHX counter | FMDV antiviral | Shiga toxin inh | Sm TGR inh
O=C(CCCOc1ccccc1)Nc1ccc2c(c1)OCCO2 | 48* | 58% | 65 | 0%
Cc1ccc(CC(=O)NCc2ccc(F)cc2)cc1 | 11* | 9% | 28 | 10%
COc1ccc(-c2nc3c4cnn(-c5ccccc5F)c4ncn3n2)cc1 | · | 32% | · | 4%
Fc1cccc(CSc2ccc(-c3ccco3)nn2)c1 | 67* | 40% | 79* | 32µM*
CCN1CCN(c2ncc3c(n2)CCN(CC(C)C)C3)CC1 | · | 1% | · | -10%
CCOC(=O)c1ccc(N2C(=O)CC(N3CCOCC3)C2=O)cc1 (stereo not given) | -2 | -5% | -10 | ?
O=S(=O)(Cc1ncc(C(F)(F)F)cc1Cl)c1ccccc1 | 45* | 14% | 51* | 13%
CC(=O)c1cccc(NC(=O)CCCOc2ccc(C)cc2)c1 | 0 | -12% | -9 | -1%
CCCN1C(=O)c2ccc(C(=O)Nc3nccs3)cc2C1=O | 11* | 17% | 65* | 4%
COc1ccc(N2CCN(c3ccc(-c4nc(-c5cccc(C)c5)no4)cc3[N+](=O)[O-])CC2)cc1 | · | -5% | · | 4%
CC1(C)CSC(=NCCc2ccccc2)N1 | 14* | 0% | 54* | 1%
COc1ccc(N=C/C=C2\C=C(c3ccccc3)OC(C)(C)O2)cc1 | 17* | 35% | 44 | 40µM*
CCOc1ccccc1NC(=O)n1ncc2cc(Cl)ccc21 | · | 22% | · | -15%
CC(NC(=O)c1cnc2n(c1=O)CCS2)c1ccccc1 (stereo not given) | -1 | 7% | -7 | -19%
O=S(=O)(Nc1cccc(-c2ccc(N3CCCCCC3)nn2)c1)c1cccc(F)c1 | 40* | 43% | 116* | -5%
CC(C)(C)C(=O)Nc1ccccc1C(=O)OCc1cc(=O)n2ccsc2n1 | · | -18% | · | 3%
Clc1cccc(-c2noc3ncnc(NC4CCCCC4)c23)c1 | · | ? | · | -1%
Cc1ccc(/C=C2\C(=O)NC(=S)N(c3ccc(F)cc3)C2=O)s1 | -13 | ? | 22 | ?
Cc1ccc(/C=N/NC(=S)NCCc2ccccc2)s1 | 17 | 6% | 12 | ?
COc1cc(C2C(=O)c3ccccc3C2=O)ccc1O | 59* | 26% | · | -3%
Cc1ccc(S(=O)(=O)CCC(=O)Nc2ccc3nc(C)sc3c2)cc1 | 4 | -12% | -4 | ?
CCOc1ccc(-c2nnc(SCC(=O)N3CCCC3)o2)cc1 | -1 | 55% | 2 | -9%
COc1ccc(OC)c(C2C(C(=O)c3ccc(C)o3)=C(O)C(=O)N2CCN2CCOCC2)c1 (stereo not given) | 1 | 4% | 1 | ?
COc1cccc2sc(N(C)c3ccccc3)nc12 | 61* | -3% | 86 | 26%
Cc1nc2ccccn2c1C(=O)N/N=C/c1ccc([N+](=O)[O-])o1 | 15 | -27% | 44 | 14µM*
SMILES | CHX counter | FMDV antiviral | Shiga toxin inh | Sm TGR inh
CCCCNC(=O)c1c(-c2ccccc2)c(-c2ccccc2)nn(C)c1=O | · | -22% | · | 0%
O=c1[nH]c(=O)n(Cc2ccco2)c(O)c1C=NC1CC1 | -5 | 9% | 13 | -27%
C/C(=N\NC(=O)c1ccc(N2CCCC2=O)cc1)c1ccccc1 | -1 | 21% | 17 | 1%
COc1ccc(-c2csc(NC(=O)C3CCN(c4ncnc5sc(C)c(C)c45)CC3)n2)cc1OC | · | 8.9µM* | · | -2%
O=C(CSc1nnc(-c2cccnc2)n1Cc1ccco1)Nc1nc(-c2ccc(F)cc2)cs1 | -2 | 20µM* | 8 | ?
CC(=O)/C(C#N)=C1\NC(=O)C(Cc2ccc(F)cc2)S1 (stereo not given) | 4 | -6% | -6 | -1%
FC(F)(F)c1cc(-c2ccco2)nc(NCc2ccccc2)n1 | 3 | -26% | 46 | 18µM*
Clc1ccc(/C=C/c2ncc3ccccn23)cc1 | 33* | 1% | 83* | 6%
O=C(NCc1csc(-c2cccs2)n1)c1cccc(Cl)c1 | 14* | 22% | 54 | -4%
CCC(C(=O)n1cccc1C#N)c1ccccc1C (stereo not given) | · | -19% | · | 50µM*
CC(C)COc1ccc(C(=O)N(Cc2ccc(N(C)C)cc2)Cc2ccco2)cc1 | · | -29% | · | 7%
N#CCCN1CCN(C(=S)c2ccc(-c3cc(Cl)ccc3Cl)o2)CC1 | 1 | ? | -2 | 4%
Cc1cccc(-c2nc(C(N)=O)c3c(n2)n(-c2ccc4c(c2)OCO4)c(=O)n3C)c1 | · | -6% | · | 2%
CCOc1cc(C2c3c(-c4ccccc4)n[nH]c3C(=O)N2c2ccc(C(=O)O)cc2)ccc1O (stereo not given) | -2 | -18% | 6 | 25µM*
COc1ccccc1CC(=O)Nc1nc(-c2ccc(F)c(F)c2)cs1 | 26* | -28% | 44* | 5%
